About 5,400 (1.5%) of roughly 370,000 compounds were called active.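 Rule for the calls: active = activation above the mean of all tested compounds plus 3 SD (cut at about 5.5% in these data); inactive = the rest.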 Only a selection was taken, and actives are over-represented in it overall.

The test system of the experiment is DAF-12 nuclear receptor (Haemonchus contortus). The experiment can be described thus: H. contortus DAF-12 nuclear receptor activators, primary screen, cell-based, luminescence, HEK293, lit1-tk-luc reporter (AID 652067).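 Note: 100% = response to 3 µM Δ7-dafachronic acid high control.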 To be noted: HEK293 hcDAF-12 lit1-tk-luc reporter, at 6.8 µM, hits give high values, 0% DMSO, 100% Δ7-dafachronic acid.
Turning to `COC(=O)c1c(-c2ccc(OC)cc2)c2c(c3c4ccccc4n(S(=O)(=O)c4ccc(C)cc4)c13)C(=O)N(C)C2`, the activation is 1.29% (inactive).

Regarding `CCCCCCN1CCS(=O)(=O)N(Cc2ccc(C(F)(F)F)cc2)C(C(=O)OC)C1` (configuration not stated), the activation is -2.04% (inactive).

Take `N#Cc1ccc(C2N=C(c3ccccc3)NO2)cc1` (configuration not stated): the activation was 5.73% (active).

Consider `Cc1ccc(C2=CCN(C)C(=O)N2c2ccc(Cl)cc2)cc1`, for which the activation is -0.28% (inactive).

Turning to `COC(=O)[C@H](C(C)C)N1CCc2nnn(Cc3ccc(C)cc3)c2-c2ccccc2S1(=O)=O`, the activation was -1.76% (inactive).

In the case of `O=[N+]([O-])c1ccc2oc(-c3cccc(O)c3)nc2c1`, the activation was 15.4% (active).

With `COc1ccccc1N(CC(=O)Nc1ccc(C)cc1Cl)S(=O)(=O)c1cccs1`, the activation is -2.56% (inactive).

As to `Cc1ccc(/C=N/NC(=O)c2sccc2OCc2ccc(F)cc2)cc1`, the activation is 0.06% (inactive).

Take `COc1ccccc1C1=Nc2cccc3cccc(c23)N1`: the activation is -1.59% (inactive).

`COc1ccc(C(=O)CSc2nnc(-c3cnccn3)n2-c2ccc(C)cc2)cc1`: the activation is -3.92% (inactive).

As for `C[C@@H]1CN([C@H](C)CO)C(=O)CCCn2cc(nn2)CO[C@H]1CN(C)C(=O)Nc1ccc(N2CCCCC2)cc1`, the activation is -1.32% (inactive).

For `CCc1ccc(C2=CC(=O)CC(C)(C)C2=O)cc1`, the activation was 1.24% (inactive).

For `O=C1CC(c2ccc3c(c2)OCO3)N=C2N(CC3CC3)C/C(=C/c3ccccc3)N12` (configuration not stated), the activation was -3.84% (inactive).

Consider `COc1cc(OC)cc(-c2nc3ccccc3c(=O)n2NC(=O)c2cccnc2Cl)c1`, for which the activation was -1.71% (inactive).

Turning to `C[C@@H]1COc2cccc(N3CCCC3)c2S(=O)(=O)N1C`, the activation is -0.39% (inactive).

Consider `N#Cc1ccc(OC[C@@H](O)CN2CCC(C(O)(c3ccccc3)c3ccccc3)CC2)c(F)c1`, for which the activation was 0.25% (inactive).

`Cc1ccc(-c2cn3cc([N+](=O)[O-])ccc3n2)cc1`: the activation is 7.66% (active).

On to `CCOC(=O)c1cn[nH]c1NC(=S)Nc1ccccc1`, for which the activation is 7.58% (active).

On to `CC(C)c1ccc(C(=O)NCCCc2ccccc2)cc1`, for which the activation is 2.26% (inactive).

With `O=C(Cn1cnc([N+](=O)[O-])n1)NCCc1ccccc1`, the activation is 1.32% (inactive).

Take `CC(=O)c1c(Nc2ccccc2)sc(C(=O)c2ccccc2)c1C`: the activation was -2.59% (inactive).

With `CCN(CC)c1nc(-c2ccccc2)cc(C(F)(F)F)c1C#N`, the activation was -1.43% (inactive).

Regarding `CCn1c(Cc2ccc(OC)cc2)nnc1SCC(=O)Nc1ccc(N2CCOCC2)cc1`, the activation was 0.15% (inactive).

For `COC(=O)c1cccc(Cn2ccc3ccc(-c4ccc5ccn(C(=O)c6ccccc6C)c5c4)cc32)c1`, the activation is -0.36% (inactive).

As to `Nc1ccccc1/C=N\N=C/c1ccccc1N`, the activation is 8.99% (active).

Take `O=C(Nc1ccc2c(c1)OCCO2)C1c2ccccc2OCC(=O)N1Cc1ccccn1` (configuration not stated): the activation is 2.69% (inactive).

With `CN(C)c1ccnc(Nc2ccc(F)cc2)c1C#N`, the activation was 1% (inactive).

With `CCc1c(C)nc(SCC(=O)NC2CCCC2)[nH]c1=O`, the activation was -0.17% (inactive).

Regarding `CC(NCc1ccco1)C(=O)N1CCCCC1` (configuration not stated), the activation is 0.18% (inactive).

`CC(=O)Nc1cccc(C(=O)OCC(=O)c2ccc3c(c2)OCO3)c1`: the activation was 8.29% (active).

Turning to `O=C(CNC(=O)c1ccccc1)OC(C(=O)Nc1cc([N+](=O)[O-])ccc1F)c1ccccc1` (configuration not stated), the activation is -1.31% (inactive).

In the case of `CCOc1ccc2[nH]c(=S)sc2c1`, the activation is -0.28% (inactive).

Turning to `COC(=O)C12C=C3CC(c4ccccc4)=C3C(=O)N1Cc1[nH]c3ccccc3c1C2` (configuration not stated), the activation was 1.08% (inactive).

On to `O=C(COC(=O)c1ccccn1)Nc1cccc2ccccc12`, for which the activation is -0.09% (inactive).

Consider `COc1ccccc1-c1nnc(NC(=O)c2ccc3ncsc3c2)o1`, for which the activation was 10.5% (active).

Consider `CC(=O)Nc1ccc(-c2nc3ccccc3o2)cc1`, for which the activation is 6.08% (active).

In the case of `Cc1cc(C(=O)OC(C)C(=O)Nc2cccc(S(=O)(=O)N3CCOCC3)c2)c(C)o1` (configuration not stated), the activation is -0.06% (inactive).

For the compound `COc1ccccc1NC(=O)c1c(Br)cnn1C`, the activation was -1.66% (inactive).

Take `COc1ccc2nc(-c3ccccn3)ccc2c1`: the activation was 8.16% (active).

As to `CCOC(=O)C1=C(C)NC2=C(C(=O)CC(C)(C)C2)C1c1ccc2c(c1)OCO2` (configuration not stated), the activation was -1.34% (inactive).

Take `c1coc(CCNc2ncnc3ccc(-c4ccc5c(c4)OCO5)cc23)c1`: the activation is 3.8% (inactive).

Regarding `C=CC[C@]12C[C@@]3(O[C@H](c4ccc(C(F)(F)F)cc4)N=C3C[C@H](c3ccc(OC)cc3)[C@H]1C)N(C1CCN(Cc3ccccc3)CC1)C2=O`, the activation was 1.02% (inactive).

For the compound `Cc1ccccc1CN1CCCCC(NC(=O)c2cccc(C#N)c2)C1=O` (configuration not stated), the activation was -2.63% (inactive).

Take `CC(CCN1CCC(C(O)(c2ccccc2)c2ccccc2)CC1)Oc1ccc([N+](=O)[O-])cc1Cl` (configuration not stated): the activation was 6.54% (active).

On to `CC(c1ccc(N)cc1)c1cn(C)c2ccccc12` (configuration not stated), for which the activation was -2.32% (inactive).

Turning to `O=S(=O)(c1ccc2c(c1)OCCCO2)N1CCN(S(=O)(=O)c2c(F)cccc2F)CC1`, the activation is -1.98% (inactive).

For `O=C(Nc1cccc2cccnc12)c1ccc2sc([C@H]3C[C@H](O)[C@@H](CO)O3)nc2c1`, the activation was -3.24% (inactive).

`COc1ccc(C2CC(c3cccs3)=NN2C(=O)CSc2nnc(N)s2)cc1OC` (configuration not stated): the activation is -1.14% (inactive).

For `Cc1cccc(NC(=O)C[C@H]2CC[C@H]3[C@@H](COc4ccc(NC(=O)Nc5ccccc5)cc4C(=O)N3C)O2)c1`, the activation was -0.28% (inactive).

With `NNC(=O)C1CCCn2c1nc1sc3c(c1c2=O)CCCC3` (configuration not stated), the activation was 8.63% (active).

In the case of `O=S1(=O)c2ccc(Br)cc2OC[C@H](Cc2ccccc2)N1Cc1cn(Cc2ccccc2)nn1`, the activation was -0.79% (inactive).

As for `Fc1ccc2nc(COCc3nc4ccc(F)cc4[nH]3)[nH]c2c1`, the activation was -1.16% (inactive).

For `Cn1c(=NC(=O)c2ccco2)sc2cccc(F)c21`, the activation is 10.7% (active).

Regarding `O=C(NCc1ccco1)C1CCCN1S(=O)(=O)c1ccccc1C(F)(F)F` (configuration not stated), the activation was -2.37% (inactive).

For `O=C(COC(=O)/C=C/c1ccc(Cl)cc1)NC1CCS(=O)(=O)C1` (configuration not stated), the activation was -0.16% (inactive).

Take `C[C@H](O)[C@@H]1C(=O)N2CCc3c([nH]c4c(-c5ccc6c(c5)OCO6)cccc34)[C@@H]2C[C@@H]1N(C)C(=O)c1ccco1`: the activation was 1.47% (inactive).

Regarding `COC(C(=O)Nc1ccc(S(=O)(=O)Nc2ccc(C)c(C)c2)cc1)c1ccccc1` (configuration not stated), the activation is 0.37% (inactive).

Source of the values: PubChem BioAssay AID652067 (The Scripps Research Institute Molecular Screening Center, 2013).
